Tau ThT inhib = blocks human tau fibril formation measured by thioflavin T | recombinant tau K18 P301L, heparin-induced fibrillization, ThT fluorescence | Potency, µM (highest dose often 57.4 µM), for inactives: at the highest dose activity, negative = inhibition, actives largely listed as inhibitors | 270,000 compounds, 2.1% hits | AID 1460; further: potency means the concentration at half of the fitted maximal effect; nearly all actives have a fitted effect of over 55% in size
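Tau K18 P301L fragment (15 uM unlabeled plus 0.24 uM Alexa 594-labeled) in 100 mM sodium acetate pH 7 with compound, fibrillization induced by 20 uM heparin for 6 hr at 37 C. Thioflavin T (30 uM) added, fluorescence read after 1 hr (ex 450, em 510 nm).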
USP1 inh = blocks the human USP1/UAF1 deubiquitinase complex. O94782. recombinant USP1/UAF1, Ub-Rhodamine cleavage fluorescence. Potency, µM (top dose mostly 57.1 µM), for inactives: at the top dose activity change, negative = inhibition, hits mostly inhibitors. 390,000 compounds, 0.23% hits. AID 743255; further: potency means the concentration at half of the fitted maximal effect; nearly all actives have a fitted effect of over 60% in size
Target sequence (O94782 whole entry, looked up): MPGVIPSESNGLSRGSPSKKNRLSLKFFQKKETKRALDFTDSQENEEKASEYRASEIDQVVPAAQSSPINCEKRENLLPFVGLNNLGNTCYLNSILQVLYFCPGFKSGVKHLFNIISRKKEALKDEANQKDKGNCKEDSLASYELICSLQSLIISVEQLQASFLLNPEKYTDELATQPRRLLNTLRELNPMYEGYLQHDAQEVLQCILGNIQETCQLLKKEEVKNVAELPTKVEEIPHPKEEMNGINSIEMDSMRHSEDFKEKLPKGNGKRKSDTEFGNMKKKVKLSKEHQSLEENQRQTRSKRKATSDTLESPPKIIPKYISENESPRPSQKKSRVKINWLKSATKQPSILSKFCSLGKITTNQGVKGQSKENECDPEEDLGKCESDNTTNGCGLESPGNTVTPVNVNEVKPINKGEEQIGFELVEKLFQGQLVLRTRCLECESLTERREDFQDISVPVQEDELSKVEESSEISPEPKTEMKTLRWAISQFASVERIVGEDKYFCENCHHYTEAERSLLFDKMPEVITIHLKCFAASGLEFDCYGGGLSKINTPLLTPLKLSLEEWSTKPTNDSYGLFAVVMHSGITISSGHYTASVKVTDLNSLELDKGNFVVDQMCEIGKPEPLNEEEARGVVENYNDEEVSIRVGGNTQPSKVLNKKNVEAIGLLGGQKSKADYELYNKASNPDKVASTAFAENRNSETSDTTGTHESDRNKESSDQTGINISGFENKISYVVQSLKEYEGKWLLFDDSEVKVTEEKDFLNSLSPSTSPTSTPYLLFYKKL
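USP1/UAF1 complex at 1 nM was preincubated with compound for 15 min at room temperature, then Ub-Rho substrate (150nM final) was added. Fluorescence (480/540 nm) was read kinetically, 6 reads every 60 seconds.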
Tau fluor cs = counter-screen for tau fibril formation inhibitors; tau K18 P301L (four-repeat tau fragment) Alexa594 fluorescence, heparin fibrillization; Potency, µM (highest dose often 57.7 µM), without a hit: at the top dose activity change, negative = decrease; AID 1463; 280,000 compounds, 0.93% hits; further: potency means the concentration at half of the fitted maximal effect; nearly all actives have a fitted effect of over 55% in size
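Human K18 P301L tau (15 uM unlabeled plus 0.24 uM Alexa 594-labeled, final) in 100 mM sodium acetate pH 7 was mixed with compound and 20 uM heparin and incubated 6 hr at 37 C.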
FBPA coupling cs = inhibits coupling enzyme system, counter-screen for aldolase hits; coupling enzyme system counterscreen, AmpLite Red fluorescence; activity change, negative = inhibition, % at 58.2 µM, hits read low; 290,000 compounds, 0.67% hits; AID 2472; in the data active means activity change below about -30%
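Final compound at 57.5 uM, incubated 10 min at RT with coupling enzyme reagent (glyceraldehyde-3-phosphate), then 20 min with substrate and AmpLite Red detection. Fluorescence read at 525/598 nm; tests interference with the coupling assay, not aldolase inhibition.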
Tau FP inhib = blocks human tau fibril formation measured by polarization; P10636; K18 P301L tau heparin fibrillization, Alexa594 FP, 6 h; Potency, µM (highest dose often 57.7 µM), inactives show at the highest dose activity, negative = inhibition, hits mostly inhibitors; 280,000 compounds, 0.39% hits; AID 1468; further: potency means the concentration at half of the fitted maximal effect; nearly all actives have a fitted effect of over 55% in size
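FP of Alexa 594-tau after heparin (20 uM) induction. Substrate: human K18 P301L, 15 uM unlabeled, 0.24 uM labeled. Buffer 100 mM sodium acetate pH 7. 6 hr, 37 C.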
Active calls of the source: *; u = inconclusive; x = no result given; [ ] = dose if it differs, or a comment. Sampled rows, rich in hits. Any-hit rate of the full collection: about 2.3%. Unless noted, the call rests on the fitted dose curve; in most records, active means well fitted curve in the direction sought with a large enough effect; inconclusive means small, poorly fitted or top-dose-only effect, or another doubt; inactive means no such curve, though single readings can be large; an effect the other way counts as inactive or inconclusive. On the % scale 0 is the no-effect control and ±100 the full control effect.

SMILES | Tau ThT inhib | USP1 inh | Tau fluor cs | FBPA coupling cs | Tau FP inhib
COc1cc(NC(=O)c2ccco2)c(OC)cc1NC(=O)Nc1ccc(Cl)cc1 | u | 1% | 8.9µM*[quencher] | -2 | 12%
N#C/C(=C\c1ccccn1)c1nc2ccccc2s1 | 8.9µM* | 424% | 14µM*[quencher] | -1 | u
Cc1cccc(Cn2c(SCc3ccc(C(=O)NCc4ccccc4F)cc3)nc3ccncc32)c1 | 6% | u | -20% | x | 6%
CCCCCC(=O)Nc1nc(C)c(-c2csc(Nc3ccc(Cl)cc3)n2)s1 | 11µM* | -34% | 10µM*[quencher] | 2 | 8%
CCOc1ccc(NC(=O)Nc2cccc(C(=O)O)c2)cc1 | -11% | -10% | -9% | 4 | 5%
O=C(Nc1sc2c(c1C(=O)O)CCC2)c1ccccc1 | u | -13% | -28% | -21 | -1%
CCCC1Nc2ccc(C(=O)O)cc2C2C=CCC12 (stereo not drawn) | 22µM* | -17% | u | -3 | u
Cc1cc(C)n(CCc2nc(-c3ccco3)cs2)n1 | 35µM* | 1% | -22% | -10 | u
COc1ccc(C2NC(=O)NC3=C2CCc2ccccc23)cc1 (stereo not drawn) | 25µM* | -24% | -19% | -7 | u
O=C1C=C(N2CCOCC2)c2ccccc2C1=O | x | 3.2µM* | x | -66* | x
Oc1c(C=Nc2ccccc2)sc2ccccc12 | -4% | -21% | 6%[2.34 µM] | 0 | -8%[2.34 µM]
CN1C(=O)/C(=C/C=C2\SCCN2C)SC1=S | u | x | -15% | -1 | 4%
CC(=O)c1cc(-c2ccc(F)cc2)n(CCC(=O)NCc2ccccc2C)c1C | -5% | -18% | -8% | x | 7%
CC1=C/C(=C\c2ccc(Br)o2)C(=O)O1 | -12% | 28% | -5% | -1 | -2%
CCOC(=O)c1ccc(N2CSC3=C(C#N)C(c4cccs4)CC(=O)N3C2)cc1 (stereo not drawn) | u | -11% | -15% | -6 | u
Cc1ccsc1C1C2=C(CC(C)(C)CC2=O)Nc2ncnn21 (stereo not drawn) | -18% | -13% | -4% | -2 | 2%
CCn1c2ccccc2c2nnc(N3CCN(c4ccc(F)cc4)CC3)nc21 | -8% | 22% | -8% | x | -2%
C=CC[C@@H]1[C@H](O)CC[C@@]2(C)[C@H]1CC[C@@H]1[C@@H]2CC[C@]2(C)C([C@H](C)CCCC(C)C)CC[C@@H]12 (stereo partly drawn) | -3% | x | -7% | x | u
Cc1snc(SCC(=O)c2ccc(F)cc2)c1C#N | -15% | -7% | -17% | 1 | 8%
O=C1NN(c2ccccc2)C(=O)/C1=C\c1cccc(OC(=O)c2cccs2)c1 | 16µM* | u | -25% | 5 | u
COc1ccc(N=Cc2nc(-c3ccccc3)oc2OC(=O)c2ccccc2)cc1 | u | -5% | -17% | -1 | u
CC1=C/C(=N\OS(=O)(=O)c2ccccc2)C(C)=CC1=O | 14µM* | -9% | u | -88* | u
CC(C)S(=O)(=O)C1=NSC2=NC(=O)/C(=C\c3ccc(-c4cccc(C(=O)O)c4)o3)C(=N)N21 | 17% | u | 17% | 15 | 10%
CC(=O)c1ccc(N=Nc2ccc(C)cc2)cc1 | 4.5µM* | -25% | -25% | 2 | 3%
COc1cccc(NC2=Nc3cccc4cccc2c34)c1 | 11µM* | u | u | -8 | 15%
SMILES | Tau ThT inhib | USP1 inh | Tau fluor cs | FBPA coupling cs | Tau FP inhib
CCOc1ccc(CNc2cccc(SC)c2)cc1 | 16µM* | -4% | -31% | -12 | -37%
CCN(CC(=O)Nc1ccc2c(c1)OCCO2)C(=O)/C=C/c1ccc([N+](=O)[O-])cc1 | x | -20% | x | x | x
Nc1cnccc1C(=O)O | u | u | -13% | -51* | u
Cc1ccc2[nH]c3c(NCc4ccco4)ncnc3c2c1 | u | -15% | -28% | -3 | 14%
Cc1ccccc1N1C(=O)C(Cl)=C(N2CCN(c3ccccc3)CC2)C1=O | 16µM* | -21% | u | -1 | u
Cc1[nH]c2ccccc2c1C(C#N)(C#N)C1C(=O)c2ccccc2C1=O | 6.3µM* | u | 4.5µM*[quencher] | -36* | u
Cc1cc(C)c2c(=O)n(CC(=O)NCCCN3CCN(c4ccccc4F)CC3)sc2n1 | 14µM* | -22% | -24% | 4 | u
Cc1ccc(N/C=C/C(=O)c2ccco2)c(O)c1 | 3.5µM* | -15% | -23% | -6 | 2%
CC1CC(CC(=O)Nc2nc(-c3ccccc3)cs2)C(=O)O1 (stereo not drawn) | 6% | -6% | 3% | -1 | 3%
COc1ccc(-n2c(NC(=O)c3ccco3)c(C#N)c3nc4ccccc4nc32)cc1 | 4% | -24% | 5% | -52* | -2%
Cc1cc(Br)ccc1NC(=O)CN1C(=O)c2cccnc2Sc2ccccc21 | -14% | -5% | -6% | x | 13%
Cc1cccc(N=Cc2[nH]c3ccc(Br)c(Cl)c3c2O)c1 | u | u | -23% | -33* | 2%
CCOC(=O)C1=C(O)c2ccccc2C(=O)/C1=C\c1ccc(CC)cc1 | 14µM* | u | u | -48* | 20µM*
CC(C)NS(=O)(=O)c1ccc(CCC(=O)N2CCC(C(N)=O)CC2)cc1 | u | -7% | -27% | -31* | -11%
Cn1cccc1/C=C1\SC(=Nc2ccc(O)cc2)NC1=O | 4.5µM* | -9% | u | 3 | 1%
O=C(NNC(=S)NC(=O)c1sc2ccccc2c1Cl)c1ccc(Cl)cc1 | 14µM* | -8% | -23% | 10 | 4%
CCOc1cc(/C=N/Nc2nc(-c3cccs3)c(NC(C)=O)s2)ccc1O | 25µM* | -14% | u | -1 | -12%
CC(=O)C(Cl)C(=O)Nc1ccccc1 (stereo not drawn) | 25µM* | -22% | -15% | 0 | u
O=C(c1cccc(NS(=O)(=O)c2ccccc2)c1)N1CCN(c2ccccc2)CC1 | x | -16% | x | x | x
Nc1ccc2oc(-c3cccc4ccccc34)nc2c1 | u | -11% | 16µM*[quencher] | -1 | 7%
CC(C)CCNC(=O)c1ccc(NC(=O)N2CCCCc3ccccc32)cc1 | 5% | -1% | -9% | x | -1%
COC(=O)Cc1[nH]nc2c1C(c1c[nH]c3ccccc13)C(C#N)=C(N)O2 (stereo not drawn) | 25µM* | -21% | u | -18 | -14%
COc1ncc(C2=CC(=O)CC(C)(C)C2)cn1 | x | -16% | x | x | x
Cc1ccc(CNC(=O)c2cc(C3CC3)nc3c2c(C)nn3-c2cccc(Cl)c2C)cc1 | -3% | -7% | -6% | x | -8%
O=C(NNc1c2ccccc2nc2ccccc12)c1ccccc1Cl | x | -20% | x | 0 | x

From PubChem BioAssay
